An excerpt weighted towards active compounds, which were near 2.7% of everything screened.
LDHA block = blocks human lactate dehydrogenase A | purified LDHA, NADH/diaphorase-resazurin fluorescence; active compounds read low | activity change, % (values are at about 110 or 230 µM) | actives 0.15% (n = 480,000) | AID 1347041; in the data active = activity change below about -30%; inconclusive = mostly about -25% to -30%;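 also: plate controls were DMSO wells for no effect and wells without enzyme for full effect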
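Remaining NADH was detected by diaphorase (0.133 mg/mL) converting 37 µM resazurin to fluorescent resorufin, read at 0 and 20 minutes. The preceding 5-minute room-temperature reaction used 2 nM LDHA, 0.2 mM sodium pyruvate and 0.06 mM NADH at pH 7.4.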
IDH1 R132H inh = blocks human mutant IDH1 R132H enzyme | actives 0.093% (n = 390,000) | Potency, µM (titrated, usually from 76.6 µM), for inactives: top-dose activity change, negative = inhibition, usual class: inhibitors | IDH1-R132H enzyme, NADPH consumption, diaphorase/resazurin fluorescence | O75874 | AID 602179; also: potency is read from the fitted curve at half-maximal effect; % is scaled to controls: 0 for no effect and ±100 for the full control effect; nearly all actives have a fitted effect of over 65% in size
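IDH1-R132H (0.5 ug/mL dispensed) in pH 7.5 Tris buffer was preincubated 30 min with compound, then given a substrate mix of 0.016 mM NADPH and 2 mM alpha-KG for 80 min at room temperature; remaining NADPH was read by diaphorase/resazurin fluorescence.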
Nrf2 block = blocks Nrf2 signaling; AID 504444; A549 ARE-Fluc reporter, luciferase luminescence, 18-24 h; Potency, µM (series often up to 46 µM), without a hit: top-dose activity change, negative = inhibition, most hits filed as inhibitors; actives 2.1% (n = 360,000); also: potency is read from the fitted curve at half-maximal effect; % is scaled to controls: 0 for no effect and ±100 for the full control effect; nearly all actives have a fitted effect of over 60% in size
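Reporter: ARE-Fluc in A549. Exposure: 18-24 h, 37 °C, 5% CO2, 5% FBS OPTI-MEM. Readouts: fluorescent cytotoxicity (CellTiter-Fluor), then luminescent Nrf2 signal after BugLite.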
Nrf2 activator = Nrf2 pathway activation. AID 624171. AREc32 ARE-luciferase reporter (MCF7-derived line), luminescence, 24 h. actives 0.31% (n = 410,000). Potency, µM (titrated, usually from 46.1 µM), for inactives: at the top dose activation, most hits filed as activators; also: potency is read from the fitted curve at half-maximal effect; % of control where 0% means no effect; nearly all actives have a fitted effect of over 65% in size
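ARE-driven firefly luciferase activity in AREc32 cells measured after a 24 hr compound exposure at 37 deg C, using Steady-Glo reagent and a 30 min room-temperature hold.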
A549 viability = A549 cytotoxicity, counter-screen for Nrf2 inhibitors; AID 504648; Potency, µM (doses to about 46 µM), for the others: top-dose activity change, negative = cytotoxicity, most hits filed as inhibitors; actives 0.16% (n = 390,000); A549 ARE-Fluc cells, CellTiter-Fluor viability, 18-24 h; also: potency is read from the fitted curve at half-maximal effect; % is scaled to controls: 0 for no effect and ±100 for the full control effect
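A549 ARE-Fluc cells in 5% FBS OPTI-MEM, 5000 cells/well, rested 2 h then exposed to compounds in concentration-response for 18-24 h at 37 °C. Viability by CellTiter-Fluor fluorescence (Ex 405/Em 525) after 30 min; luciferase luminescence (BugLite, 15 min, RT) read afterwards.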
12-LOX inh = ALOX12 (human) lipoxygenase inhibition; P18054; purified 12hLO, xylenol orange hydroperoxide absorbance; Potency, µM (doses to about 108 µM), for the others: at the highest dose activity change, negative = inhibition, usual class: inhibitors; actives 1.1% (n = 580,000); AID 1671190; also: potency is read from the fitted curve at half-maximal effect; % is scaled to controls: 0 for no effect and ±100 for the full control effect
Target sequence (P18054 whole entry, looked up): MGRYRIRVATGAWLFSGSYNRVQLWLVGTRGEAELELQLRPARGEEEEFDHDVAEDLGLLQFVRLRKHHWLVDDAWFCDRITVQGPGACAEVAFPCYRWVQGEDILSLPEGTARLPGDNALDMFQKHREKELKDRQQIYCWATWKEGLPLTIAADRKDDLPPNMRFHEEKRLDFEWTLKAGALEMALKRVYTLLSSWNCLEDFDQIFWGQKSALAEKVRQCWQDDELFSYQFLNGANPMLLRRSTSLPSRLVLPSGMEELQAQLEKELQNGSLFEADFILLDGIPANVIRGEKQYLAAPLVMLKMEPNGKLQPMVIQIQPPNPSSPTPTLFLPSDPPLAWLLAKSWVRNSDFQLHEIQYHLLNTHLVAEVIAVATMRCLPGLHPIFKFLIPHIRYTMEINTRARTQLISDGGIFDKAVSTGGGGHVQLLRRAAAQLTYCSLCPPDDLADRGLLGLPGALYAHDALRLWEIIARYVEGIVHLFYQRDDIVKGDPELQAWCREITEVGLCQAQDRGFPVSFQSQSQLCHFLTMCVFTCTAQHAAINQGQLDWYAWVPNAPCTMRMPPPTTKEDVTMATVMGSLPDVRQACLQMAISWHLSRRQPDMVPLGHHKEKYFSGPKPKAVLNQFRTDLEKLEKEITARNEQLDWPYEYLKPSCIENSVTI
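Purified human 12hLO at 150 nM in 25 mM Hepes, 0.01% Triton X-100, pH 7.0, preincubated 15 min at room temperature with compound. Reaction started with 40 uM arachidonic acid, 30 min at room temperature. Hydroperoxide measured by Fe-xylenol orange, 573/405 nm absorbance ratio.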
* marks the source's active call; other numbers are inactive results; ? = inconclusive; nt = no result given; [ ] = remark or other dose. Unless noted, calls follow the shape of the dose curve; as a rule, active = well fitted curve in the direction sought with a large enough effect; inconclusive = small, poorly fitted or top-dose-only effect, or another doubt; inactive = no such curve, though single readings can be large; an effect the other way counts as inactive or inconclusive.

SMILES	LDHA block	IDH1 R132H inh	Nrf2 block	Nrf2 activator	A549 viability	12-LOX inh
Cc1cc(C)n2nc(C(=O)Nc3cccc(Cl)c3C)nc2n1	-9	nt	nt	nt	nt	9%
COc1ccc(N(C)S(=O)(=O)c2cccc(C(=O)OCC(=O)c3c(N)n(C)c(=O)n(C)c3=O)c2)cc1	-8	5%	21µM*	0%	-12%	-6%
Cc1ccc(NC(=O)CCc2ncc(-c3ccc(F)cc3F)o2)c(Cl)c1	11	nt	nt	nt	nt	-4%
CCN(CC)CCNC(=O)c1ccc(-n2c(-c3ccccc3)cc3c2CCCC3)cc1	0	3%	?	11µM*	2%	?
COc1cc(NS(=O)(=O)c2ccc(NC(=O)c3ccc(C(C)=O)cc3)cc2)nc(OC)n1	-13	nt	7%	-1%	-4%	-24%
CCCCNC(=O)Cn1cc(C#N)c2ccccc21	-1	nt	nt	nt	nt	-28%
O=C(c1ccc(F)c(F)c1)c1cc2ccccc2o1	3	nt	nt	nt	nt	9%
CCOC(=O)c1ccc(Nc2ncnc3c2cnn3C)cc1	-8	1%	-3%	0%	-1%	?
O=C(O)CN1C(=O)/C(=C\c2ccccc2OCc2ccc(F)cc2)SC1=S	-6	1%	-8%	6%	-3%	?
CCS(=O)(=O)N1CCCc2cc(C(=O)Nc3cc(Cl)ccc3C)ccc21	0	nt	nt	nt	nt	?
FC(F)(F)c1nc2ccccc2n2c(-c3ccc(Cl)cc3)nnc12	-1	-1%	nt	-2%	5.8µM*	18%
Cc1nn(C)c(C(=O)Nc2ccc(S(=O)(=O)NC34CC5CC(CC(C5)C3)C4)cc2)c1Br	-2	0%	15µM*	0%	?	nt
CCSc1ccc2cc(OC)ccc2[n+]1CC	-9	6%	16µM*	0%	-24%	?
COc1ccc(OC)c(CNc2ncnc3onc(C)c23)c1	-7	-14%	-26%	3%	3%	-20%
COc1ccc2c(C)c(CC(=O)NCCCN3CCOCC3)c(=O)oc2c1	7	nt	nt	nt	nt	6%
C/C(=C\C(=O)c1ccncc1)Nc1ccccc1O	8	-2%	16%	14µM*	-9%	-2%
Cc1nn(Cc2nnc(Nc3ccn(Cc4ccccc4Cl)n3)s2)c(C)c1Br	7	nt	nt	nt	nt	1%
CCCCC(=O)OCc1c(C(=O)OCC)sc(N)c1C#N	7	nt	nt	nt	nt	?
COc1ccc2c(Sc3ccc(C)cc3)c(C(=O)NC(C)C)[nH]c2c1	-1	-4%	23µM*	0%	-2%	-24%
COc1cccc(CN2CCC3(CC2)OC(=O)N(Cc2ccccc2)C3(C)c2ccccc2)c1 (centres undefined)	nt	nt	nt	nt	nt	-16%
c1ccc(-c2cnc(SCCN3CCOCC3)n2CC2CCCO2)cc1 (centres undefined)	-32*	0%	6%	0%	-2%	?
O=C(Cc1cccc(F)c1)NC1C2CC3CC(C2)CC1C3 (centres undefined)	6	nt	nt	nt	nt	?
[Cl][In]([Cl])[Cl]	-80*	nt	nt	nt	nt	?
CCCCn1nc(C(=O)NCc2ccccc2F)c2ccccc2c1=O	11	nt	nt	nt	nt	-3%
COc1ccc(-c2cc(C(=O)N3CCCC3)c3ccccc3n2)c(OC)c1	0	nt	nt	nt	nt	18µM*
SMILES	LDHA block	IDH1 R132H inh	Nrf2 block	Nrf2 activator	A549 viability	12-LOX inh
CCN(CC)CCC(c1cc(OC)c(OC)c(OC)c1)c1c(OC)cc(OC)c2c(C)cc(=O)oc12 (centres undefined)	1	-7%	0%	10%	?	4%
Cc1nn(Cc2ccc(Cl)cc2Cl)c(C)c1NC(=O)c1sc2ccccc2c1Cl	-6	0%	-22%	0%	-9%	-11%
O=S1(=O)Nc2c(ccc3cccnc23)-c2ccccc21	21	11%	?	7.1µM*	?	nt
C/C(=N/Nc1ccc(Cl)cc1)c1ccc(Br)s1	-19	nt	nt	nt	nt	11µM*
COc1ccc(C2CC(C(F)(F)F)n3nc(C(=O)NCc4c(C)nn(C)c4C)c(Cl)c3N2)cc1 (centres undefined)	2	-2%	21µM*	4%	-9%	6%
CC(C)OC(=O)c1cccc2c1C(=O)c1ccccc1-2	0	5%	22%	11µM*	13%	0%
CCOC(=O)C1=C(Cc2ccc(F)cc2)C(=O)c2ccccc2C1=O	61	19%	nt	9%	16µM*	?
CCCNc1nc2c(c(=O)n(C)c(=O)n2C)n1CCc1ccccc1	0	0%	4.1µM*	0%	-18%	-6%
O=c1c(-c2cccs2)nc2ccccc2n1C(c1ccccn1)c1nc2ccccc2[nH]1 (centres undefined)	15	nt	nt	nt	nt	40µM*
C/C(=N\NC(=S)NCc1ccccc1)c1cccs1	-3	5%	4%	15%	-1%	40µM*
CCOc1ccccc1C(=O)Nc1cc2c(cc1N1CCCC1)n(CC)c(=O)n2CC	6	46µM*	0%	3%	6%	?
Cc1c(C(=O)N2CCc3ccccc3C2)oc2ccc(S(=O)(=O)N3CCCCCC3)cc12	-3	6%	15µM*	0%	-4%	11%
Cc1cc(NC(=O)CCC(=O)N(c2ccc(F)cc2)C(C(=O)NC2CCCC2)c2ccc(C)o2)no1 (centres undefined)	0	-18%	1%	0%	-4%	0%
FC(F)Sc1ccc(NC(=S)NCC2CCCCC2)cc1	0	5%	?	3%	?	16µM*
Cc1ccccc1Nc1nc(-c2cc3cc(Br)ccc3oc2=O)cs1	-2	nt	nt	nt	nt	0%
CCc1ccc(OCCCOc2ccc(Cl)cc2/C=N/NC(=O)c2ccccc2)cc1	-23	nt	nt	nt	nt	2%
O=C(c1nn(Cc2ccccc2)c(=O)c2ccccc12)N1CCN(c2ccc(O)cc2)CC1	16	nt	nt	nt	nt	?
O=C(/C=C/c1ccc2ccccc2c1)c1ccccc1	-1	nt	nt	nt	nt	?
c1ccc(N2CCN(Cc3ccc4c(c3)OCO4)CC2)nc1	-6	1%	-3%	-1%	3%	?
CC(=O)c1ccc(NC(=O)c2ccc(-c3nc(CSc4ccc(C)cc4)c(C)o3)cc2)cc1	2	0%	?	1%	-12%	?

Bioassay records as filed in PubChem BioAssay.
